Experimental data from PubChem BioAssay (NCATS).
Results filed as inconclusive are left out. Calls of active or inactive are those of the source. The call rests on the fitted dose curve; in most records, active means well fitted inhibition curve with a large enough effect; inconclusive means small, poorly fitted or top-dose-only effect; inactive means flat fitted curve, though single readings scatter.

molecular target: Luciferin 4-monooxygenase (Photinus pyralis) (UniProt P08659); test: Biochemical firefly luciferase enzyme assay for NPC (AID 624030);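 further: purified P. pyralis luciferase at 10 nM with luciferin and ATP substrate; nearly all actives have a fitted effect of over 70% in size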; conditions: purified P. pyralis luciferase, luminescence, 5 min; series mostly up to 58.6 µM
Outline: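 Counter-screen for direct inhibition of the luciferase enzyme by approved-drug library compounds, run at 10 nM enzyme in 50 mM Tris acetate (final). Luminescence was read within 5 min of enzyme-buffer addition and normalized to PTC124 versus DMSO (0%).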

Sequence of Luciferin 4-monooxygenase (Photinus pyralis) (P08659 whole entry, looked up): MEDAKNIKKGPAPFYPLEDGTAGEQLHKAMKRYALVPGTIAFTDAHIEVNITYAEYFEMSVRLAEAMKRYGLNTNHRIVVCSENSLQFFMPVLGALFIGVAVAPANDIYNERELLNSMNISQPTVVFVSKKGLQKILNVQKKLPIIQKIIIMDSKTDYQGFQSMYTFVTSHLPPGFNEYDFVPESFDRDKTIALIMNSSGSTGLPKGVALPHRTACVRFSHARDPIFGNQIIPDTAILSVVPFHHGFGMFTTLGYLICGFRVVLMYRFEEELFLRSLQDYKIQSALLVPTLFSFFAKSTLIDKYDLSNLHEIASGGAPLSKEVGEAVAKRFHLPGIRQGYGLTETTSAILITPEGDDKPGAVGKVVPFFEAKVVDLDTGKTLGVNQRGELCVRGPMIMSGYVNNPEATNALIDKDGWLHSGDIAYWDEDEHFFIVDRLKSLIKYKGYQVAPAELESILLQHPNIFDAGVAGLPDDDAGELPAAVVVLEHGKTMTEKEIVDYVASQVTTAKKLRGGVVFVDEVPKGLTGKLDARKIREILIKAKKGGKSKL

Potency, inactive:
C=C1C[C@@H]2[C@H]3CCC4=CC(=O)C=C[C@]4(C)[C@@]3(F)[C@@H](O)C[C@]2(C)[C@]1(O)C(=O)COC(C)=O
CC(=O)O[C@H]1C[C@@H]2CC[C@@H]3[C@H](CC[C@]4(C)[C@H](OC(C)=O)[C@@H](N5CC[N+](C)(C)CC5)C[C@@H]34)[C@@]2(C)C[C@@H]1N1CC[N+](C)(C)CC1
C/C(=C(/CCOC(=O)c1ccccc1)SS/C(CCOC(=O)c1ccccc1)=C(\C)N(C=O)Cc1cnc(C)nc1N)N(C=O)Cc1cnc(C)nc1N
Cc1c(N)nc([C@@H](CC(N)=O)NC[C@H](N)C(N)=O)nc1C(=O)N[C@H](C(=O)N[C@@H](C)[C@@H](O)[C@@H](C)C(=O)N[C@H](C(=O)NCCc1nc(-c2nc(C(=O)NCCCN[C@H](C)c3ccccc3)cs2)cs1)[C@H](C)O)[C@@H](O[C@H]1O[C@@H](CO)[C@H](O)[C@@H](O)[C@H]1O[C@H]1O[C@@H](CO)[C@@H](O)[C@H](OC(N)=O)[C@H]1O)c1cnc[nH]1
Cc1ccccc1C(=O)N1CC/C(=N/OS(=O)(=O)O)c2ccc(Cl)cc21
CCC[C@@H]1CC(C(=O)NC(C2O[C@H](SC)C(OP(=O)(O)O)[C@H](O)[C@H]2O)[C@H](C)Cl)N(C)C1 (stereo not given in full)
CCC[C@H]1C[C@H](C(=O)NC(C(C)Cl)C2O[C@@H](SC)C(OP(=O)(O)O)[C@@H](O)[C@@H]2O)N(C)C1 (stereo not given in full)
CCOC(=O)CCC(=O)OC1C(OC2C(C)C(OC3CC(C)(OC)C(O)C(C)O3)C(C)C(=O)OC(CC)C(C)(O)C(O)C(C)C(=O)C(C)CC2(C)O)OC(C)CC1N(C)C (stereo not given)
CC(=O)OCC(=O)[C@@]1(O)[C@H](C)C[C@H]2C3C[C@H](F)C4=CC(=O)C=CC4(C)C3[C@@H](O)CC21C (stereo not given in full)
OC[C@H]1O[C@H](OC/C=C/c2ccccc2)[C@H](O)[C@@H](O)[C@@H]1O
CCCCCCC(=O)O[C@@H]1CC[C@H]2[C@@H]3CCc4cc(O)ccc4[C@H]3CC[C@]12C
CC(=O)O[C@H](C)OC(=O)[C@@H](C)c1ccc(-c2ccccc2)c(F)c1
CCCCCCC(O)C/C=C\CCCCCCCC(=O)O (stereo not given)
CC(=O)OC1CCC2(C)C(=CCC3C2CCC2(C)C(C(C)=O)CCC32)C1 (stereo not given)
C[N+]1(C)CCN(C[C@@](O)(c2ccccc2)C2CCCCC2)CC1
Cc1c(C)c2c(c(C)c1OC(=O)CCC(=O)OCCO)CC[C@](C)(CCC[C@H](C)CCC[C@H](C)CCCC(C)C)O2
CC(C)(C)CC(=O)OCC(=O)[C@@]12OC(C)(C)O[C@@H]1C[C@H]1[C@@H]3CCC4=CC(=O)C=C[C@]4(C)[C@@]3(F)[C@@H](O)C[C@]12C
CC(CSC(=O)c1ccccc1)C(=O)N1CC(Sc2ccccc2)CC1C(=O)O (stereo not given)
O=C(CO)[C@@H](O)C(O)[C@@H](O)CO (stereo not given in full)
CC[C@@H]1OC(=O)C[C@H](O)[C@@H](C)[C@@H](O[C@H]2O[C@@H](C)[C@H](O[C@@H]3C[C@](C)(O)[C@H](O)[C@@H](C)O3)[C@@H](N(C)C)[C@@H]2O)[C@@H](C=O)C[C@@H](C)C(=O)/C=C/C(C)=C[C@@H]1CO[C@H]1O[C@@H](C)[C@H](O)[C@H](OC)[C@@H]1OC
c1ccc(C(OC2CCCN(CCc3ccc4c(c3)OCO4)C2)c2ccccc2)cc1 (stereo not given)
CCCC(=O)O[C@]1(C(=O)COC(=O)CC)[C@@H](C)C[C@H]2[C@@H]3CCC4=CC(=O)C=C[C@@]4(C)[C@@]3(F)[C@H](O)C[C@@]21C
Cc1nc2n(c(=O)c1CCN1CCC(c3noc4cc(F)ccc34)CC1)CCC[C@@H]2O
CC/C(O)=N/S(=O)(=O)c1ccc(-c2c(-c3ccccc3)noc2C)cc1
CCN(CCO)CCn1c(Cc2ccccc2)nc2c1c(=O)n(C)c(=O)n2C
C[C@@H]1O[C@@]2(CS1)CN1CCC2CC1
CC(=O)OCC(=O)C1(O)CCC2C3CCC4=CC(=O)CCC4(C)C3C(O)CC21C (stereo not given)
CO[C@H]1C[C@@H](O[C@@H]2[C@@H](C)O[C@@H](O[C@@H]3/C(C)=C/CC4C[C@@H](C[C@]5(C=C[C@@H](C)[C@H](C6CCCCC6)O5)O4)OC(=O)[C@@H]4C=C(C)[C@@H](O)[C@H]5OC/C(=C\C=C\[C@@H]3C)[C@]54O)C[C@H]2OC)O[C@@H](C)[C@@H]1O
CC(C)(S)C(=O)NC(CS)C(=O)O (stereo not given)
COC(=O)C1=C(C)NC(C)=C(C(=O)O[C@H]2CCN(Cc3ccccc3)C2)C1c1cccc([N+](=O)[O-])c1 (stereo not given in full)
CO[C@]1(NC(=O)Cc2cccs2)C(=O)N2C(C(=O)O)=CC(COC(N)=O)S[C@H]21 (stereo not given in full)
CCC(=O)OC1CCC2C3CCc4cc(O)ccc4C3CCC12C (stereo not given)
CCC(=O)Oc1ccc2c(c1)CCC1C2CC[C@]2(C)C(OC(=O)CC)CCC12 (stereo not given in full)
CCN1C(=O)c2ccccc2C1Nc1cccc(OCCN2CCCCC2)c1 (stereo not given)
NC(N)=NCCCC(N)C(=O)O (stereo not given)
O=S(=O)(O)OCC1OC(OC2(COS(=O)(=O)O)OC(COS(=O)(=O)O)C(OS(=O)(=O)O)C2OS(=O)(=O)O)C(OS(=O)(=O)O)C(OS(=O)(=O)O)C1OS(=O)(=O)O (stereo not given)
COc1ccc(CCNC[C@H](O)COc2cccc(C)c2)cc1OC
O=S(=O)(O)OCC1OC(COS(=O)(=O)O)(C2(OS(=O)(=O)O)OC(CO)C(OS(=O)(=O)O)C(OS(=O)(=O)O)C2OS(=O)(=O)O)C(OS(=O)(=O)O)C1OS(=O)(=O)O (stereo not given)
C=C[C@]1(C)C[C@@H](OC(=O)CO)[C@]2(C)C(C)CC[C@]3(CCC(=O)[C@H]32)[C@@H](C)[C@@H]1O (stereo not given in full)
CC(CN1CCOCC1)C(Cc1ccccc1)(Cc1ccccc1)C(=O)N1CCCC1 (stereo not given)
